# Measured values: PubChem BioAssay AID463173 (ICCB-Longwood Screening Facility, Harvard Medical School, 2010)
# In all, about 52,000 compounds went through this assay and about 1,700 (3.3%) were called active. This is one part of a sample in which actives are shown more often than they occur. A number with no mark means an inactive call. No stated cut-off is given here; in the data, active means survival mostly below about 52% (no sharp cut-off); inactive means mostly above about 56%.
# System: Wild type
# Test: growth inhibition of S. aureus wild type versus tarO mutant, primary screen, teichoic acid synthesis inhibitors, RN4220, OD600 (AID 463173)
# Settings: S. aureus RN4220 wild type/DeltatarO growth, OD600, 18 h, active compounds read low, screened at 18.75 µg/mL (by protocol)
row,SMILES,survival
1,O=S(=O)(Nc1ccc(-c2ccc(N3CCCCC3)nn2)cc1)c1ccc(OC(F)(F)F)cc1,72%
2,COc1cccc(NC(=O)N(Cc2nc3ccccc3c(=O)[nH]2)C2CCCCC2)c1,122%
3,Cc1cc2nn(-c3ccccc3)nc2cc1NC(=O)c1cccc2c(Cl)cccc12,70%
4,COc1ccc(CCNC(=O)CSc2nc(-c3ccc(F)cc3)cc(C(F)(F)F)n2)cc1OC,97%
5,CCCCNC(=O)C1CCN(S(=O)(=O)c2ccc3c(ccn3CC)c2)CC1,124%
6,COc1ccccc1N(C)C(=O)Cn1c(=O)oc2cc(S(=O)(=O)N3CCCC3)ccc21,127%
7,CCN(Cc1ccccc1)S(=O)(=O)c1ccc(F)c(C(=O)Nc2cc(C(F)(F)F)ccc2Cl)c1,-1% (active)
8,CC(C)c1ccc(NC(=O)c2ccc(CN3CC(=O)N4CCCCC4C3=O)cc2)cc1 (stereo not given),90%
9,C#CCNc1nc(CC(C)C)nc2c1nnn2Cc1ccccc1,101%
10,Cc1ccc(N2CCN(S(=O)(=O)c3ccc4oc(=O)c5ncn(C)c5c4c3)CC2)c(C)c1,121%
11,O=C(Nc1cccc(Cl)c1)c1cc2c(=O)[nH]c3ccccc3c2s1,63%
12,CCCC(=O)C1=C(c2ccc(C)cc2)N(C(=O)CCC)n2cnnc2S1,134%
13,COc1ccc(-c2nnc(SCC(=O)Nc3cccc(C(F)(F)F)c3)s2)cc1,99%
14,CC(=O)Nc1ccc(S(=O)(=O)NC2=NCN(C(C)C)CN2)cc1,143%
15,Cc1ccc2nc(Cl)c3cc(C(=O)NCCCN(C)Cc4ccccc4)sc3c2c1,-3% (active)
16,Cc1ccc(CCNC(=O)CCSCc2ccccc2F)cc1,-6% (active)
17,Cc1cc(Nc2ccc(C(=O)O)c(O)c2)n2ncnc2n1,72%
18,O=C(NCCCN1CCCCC1)c1ccc2c(c1)sc1nc(-c3ccc(F)cc3)cn12,43%
19,N#Cc1c(N2CCOCC2)nc(N2CCOCC2)c2c1CCN(Cc1ccccc1)C2,112%
20,CC1(C)CC(=O)c2cc(C(=O)Nc3ccc(Cl)cc3)c(=O)[nH]c2C1,71%

row,SMILES,survival
1,Cc1ccc(CCNC(=O)Cn2ncc3c([nH]c4ccccc43)c2=O)cc1,66%
2,COc1ccc(-n2ccnc2SCC(=O)Nc2ccc(F)cc2F)cc1,143%
3,Cc1ccc(NC(=O)Cn2c(=O)n(-c3ccccc3)c(=O)c3ccc(C(=O)NCc4ccc5c(c4)OCO5)cc32)c(C)c1,138%
4,Cc1ccc(C(=O)Nc2ccc(-n3c(C)nc4ccccc4c3=O)cc2)cc1[N+](=O)[O-],121%
5,O=C(Cc1cccc([N+](=O)[O-])c1)NCc1nc2cccnc2n1Cc1ccc(F)cc1,133%
6,Cc1cc(C)cc(Nc2cc(C(=O)NCc3ccccc3)c3ccccc3n2)c1,139%
7,Cc1ccc2c(CNCCc3ccccc3)c(C(=O)O)n(Cc3ccccc3C)c2c1,1% (active)
8,COc1ccc(/C=C/C(=O)Nc2ccc3nc4c(c(Nc5ccccc5OC)c3c2)CCCC4)cc1,93%
9,Cc1ccc2nc(CSc3nnc(NC(=O)C(C)C)s3)cc(=O)n2c1,-3% (active)
10,Cc1cccc(NC(=O)c2c(NC(=O)c3cccs3)sc3c2CCC(C)C3)c1 (stereo not given),75%
11,Cc1ccc(O)c(C2=Nc3ccccc3N=C(c3cccc(F)c3)C2)c1,139%
12,Cc1ccc(NC(=O)Cn2c(=O)n(CCCCC(=O)NCc3ccccc3Cl)c(=O)c3ccccc32)cc1C,74%
13,CCOC(=O)c1sc2ccccc2c1S(=O)(=O)Nc1ccc(C(C)=O)cc1,90%
14,Cc1ccc(CNS(=O)(=O)c2ccc3c(c2)CC(C)N3C(=O)C2CCC2)cc1 (stereo not given),97%
15,Cc1ccc(CCNC(=O)c2ccc(CS(=O)(=O)Cc3ccccc3F)o2)cc1,71%
16,COc1cccc(OCc2nc3ccccc3n2CCOc2ccccc2)c1,74%
17,COc1ccc(CNC(=O)c2ccc(-c3nc(CSc4ccccc4)c(C)o3)cc2)cc1OC,77%
18,Cc1cc(C)cc(-n2ccnc(NCCc3ccccc3)c2=O)c1,75%
19,CC(C)(C)c1ccc(OCCCC(=O)N2CCOCC2)cc1,102%
20,Cc1oc2ccc(O)c(CN(C)Cc3ccccc3)c2c1C(=O)Nc1cccc(C(F)(F)F)c1,10% (active)

row,SMILES,survival
1,NC(=S)N/N=C/c1ccc(Sc2cccc3cccnc23)o1,115%
2,COc1ccc(N2CC(NC(=O)c3ccco3)CC2=O)cc1 (stereo not given),49%
3,COc1ccc(-c2noc(CN(C)S(=O)(=O)c3c(C)cc(C)cc3C)n2)cc1OC,78%
4,CCC(C)NC(=O)c1ccc2c(c1)N(Cc1ccccc1)C(=O)c1ccccc1S2(=O)=O (stereo not given),85%
5,CC1CCN(c2nc3nonc3nc2Nc2ccc(F)cc2)CC1,103%
6,O=C(CSc1nnc(-c2cccs2)o1)Nc1cccc(C(F)(F)F)c1,71%
7,COc1cc(NC(=O)Cn2nc(C(F)(F)F)c3c2CCCC3)c(OC)cc1Cl,87%
8,COc1ccc2c(C)cc(SCC(=O)Nc3nsc(-c4ccccc4C)n3)nc2c1,1% (active)
9,Cc1cccc(-c2nc(CCNC(=O)c3ccco3)cs2)c1,-6% (active)
10,COc1cccc(OCC(=O)NC2CC(=O)N(c3cccc(OC)c3)C2)c1 (stereo not given),124%
11,CC(=O)Nc1ccc(NC(=O)C2CCN(c3c(NC(C)=O)c(C)nn3-c3ccccc3)CC2)cc1,63%
12,COC(=O)c1c(NC(=O)/C(C#N)=C/c2ccc(OC)cc2)sc2c1C(C(=O)OC)CC2 (stereo not given),71%
13,CCN(CC)CCNC(=O)c1ccc2c(=O)n3nc(Nc4cccc(Cl)c4C)sc3nc2c1,153%
14,CCOc1ccccc1-c1nnc(SCc2ccc(Cl)cc2)o1,-14% (active)
15,CCCCOc1nnc(-c2ccc(OCC)cc2)c2ccccc12,-1% (active)
16,C/C(=N\Nc1nc2sc3c(c2c2ncnn12)CC(C)(C)OC3)C(=O)O,102%
17,Cc1nc2ccc(S(=O)(=O)N(CC(=O)Nc3ccc(F)cc3F)Cc3ccccc3)cc2s1,88%
18,Cn1c(=O)c2c(-c3ccccc3)n3c(c2n(C)c1=O)C(c1cccc([N+](=O)[O-])c1)Nc1ccccc1-3 (stereo not given),31%
19,Cc1ccc(C)c(N2CCN(CCCNC(=O)c3ccc4nc(N5CCC(C)CC5)sc4c3)CC2)c1,1% (active)
20,Cc1ccc(-c2nn3c(-c4ccccc4)nnc3c3ccccc23)cc1,76%
